Rows were chosen to be rich in hits. Some 2.4% of all compounds tested hit in one or more screens of this group.
D2 antag – antagonists of human D2 dopamine receptor; actives 2% (n = 340,000); inhibition, % at 10 µM; HEK293 TREx D2 cells, calcium flux, dopamine EC80; AID 485344; in the data active = inhibition above about 30%; inactive = below that, where a call was filed; also: 0% is about no effect
Target sequence (P14416 whole entry, looked up): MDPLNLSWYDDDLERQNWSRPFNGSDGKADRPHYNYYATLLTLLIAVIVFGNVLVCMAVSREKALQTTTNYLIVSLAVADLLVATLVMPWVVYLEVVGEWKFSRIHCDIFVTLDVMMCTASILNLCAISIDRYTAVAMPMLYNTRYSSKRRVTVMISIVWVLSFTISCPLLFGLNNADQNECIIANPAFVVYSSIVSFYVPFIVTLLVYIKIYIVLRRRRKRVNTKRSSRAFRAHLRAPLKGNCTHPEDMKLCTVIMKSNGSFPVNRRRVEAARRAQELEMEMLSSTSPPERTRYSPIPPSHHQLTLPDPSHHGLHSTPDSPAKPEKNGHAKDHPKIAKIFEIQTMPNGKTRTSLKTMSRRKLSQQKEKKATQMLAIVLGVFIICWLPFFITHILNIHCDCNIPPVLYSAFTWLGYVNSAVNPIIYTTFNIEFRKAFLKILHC
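Calcium flux kinetic readout in an inducible HEK293 TREx D2 line plated overnight at 30 C. After 180 s compound exposure, an EC80 dopamine challenge follows with another 180 s kinetic read to detect antagonism.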
D2 ag-1 – D2 dopamine receptor (human) agonism; P14416; HEK293 T-REx D2 cells, calcium flux agonist mode; actives 0.53% (n = 340,000); activation, % at 2 µM;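 active = activation over 3 SD above normal in the single-dose calcium agonist read, cut at about 30% in these data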; also: 0% is about no effect
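In this primary screen, compounds producing a positive calcium signal within 180 s of addition to tetracycline-induced, force-coupled HEK293 Trex D2 cells are flagged; cells are dye-loaded with a no-wash calcium kit beforehand.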
D2 PAM-1 – positive allosteric modulators of human D2 dopamine receptor. P14416. actives 0.23% (n = 360,000). DiscoveRx D2 beta-arrestin cells, luminescence, 90 min; 100% = 57 uM dopamine signal. potentiation, % (no concentration beside the values); in the data active = potentiation above about 50%; inconclusive = mostly about 30% to 49%
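PathHunter D2 cells, attached overnight at 37 deg C, received compound in DMSO plus dopamine at EC20 (50 nM final) for 90 min at 37 deg C. Beta-arrestin recruitment was read as luminescence after 1 h with detection reagent at ambient temperature.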
D2 ag-2 – human D2 receptor agonism in beta-arrestin assay. DiscoveRx PathHunter D2 beta-arrestin, luminescence, 90 min; 100% = 57 uM dopamine signal. activation, % (no concentration beside the values). actives 0.084% (n = 360,000). AID 624465; in the data active = activation above about 40%; inconclusive = between about 15% and that limit
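Agonist mode: compounds alone added to overnight-plated D2 PathHunter cells for 90 min at 37 C, with 57 uM final dopamine (EC100) defining full response. Beta-arrestin recruitment detected by chemiluminescent reagent, read after 1 h at ambient temperature.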
D2 PAM-2 – positive allosteric modulators of human D2 dopamine receptor; P14416; HEK293 T-REx D2, calcium flux, EC20 dopamine potentiation; potentiation, % at 10 µM; actives 0.34% (n = 340,000);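 active = potentiation over 3 SD above the plate norm, cut at about 30% in these data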; also: 0% is about no effect
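Potentiation of an EC20 dopamine calcium response measured kinetically over 180 s, after a preceding 180 s compound-only read flagging agonists. Cells: inducible Hek293 Trex D2 line, 4000/well, cultured overnight at 30 C before dye loading.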
Active calls of the source: *.

How did CCN(c1ccc(OC)cc1)S(=O)(=O)N1CCCC(C(=O)NCc2cccc(C)c2)C1 (stereo unspecified) do in these assays?
D2 antag: -19; D2 ag-1: 1; D2 PAM-1: -3; D2 ag-2: 2; D2 PAM-2: -4

How did CSCCC(NC(=O)c1ccco1)C(=O)OC(C)C(=O)NC(=O)NC1CCCCC1 (stereo unspecified) do in these assays?
D2 antag: 49*; D2 ag-1: 7; D2 PAM-1: -3; D2 ag-2: -3

Results for CCN(CC)c1ccc(N=C2C=CC(=O)C=C2NC(C)=O)cc1 ?
D2 PAM-1: -24; D2 ag-2: -1

How did CN1CCc2nc(SCCOc3ccccc3)c(C#N)cc2C1 do in these assays?
D2 antag: 31*; D2 ag-1: 0; D2 PAM-1: -23; D2 ag-2: -3

What do the screens show for `CC1=NN(C(N)=S)C(=O)C1N=Nc1ccccc1Cl` (stereo unspecified)?
D2 antag: -9; D2 ag-1: 1; D2 PAM-1: -1; D2 ag-2: -6; D2 PAM-2: 6

How did c1cc2c(cc1C1=Nn3c(nnc3C3CCCCC3)SC1)OCO2 do in these assays?
D2 antag: 33*; D2 ag-1: -2; D2 PAM-1: -14; D2 ag-2: 1; D2 PAM-2: 13

What do the screens show for `CCN(CC)CCNCc1ccc(-c2ccc(Cl)cc2)o1`?
D2 antag: 33*; D2 ag-1: 0; D2 PAM-1: -30; D2 ag-2: 1; D2 PAM-2: -24

What do the screens show for `O=C(c1ccc(Cn2c(=S)[nH]c3ccccc3c2=O)cc1)N1CCN(c2ccccn2)CC1`?
D2 antag: 33*; D2 ag-1: 0; D2 PAM-1: 0; D2 ag-2: 3; D2 PAM-2: -6

Results for COc1ccc(-c2nc(CSCC(=O)N3CCc4ccccc4C3)c(C)o2)cc1OC ?
D2 antag: 45*; D2 ag-1: 0; D2 PAM-1: -10; D2 ag-2: -7; D2 PAM-2: 22

How did CCN(CC)C(=O)c1ccc2c(c1)N(Cc1ccccc1F)C(=O)c1ccccc1S2=O (stereo unspecified) do in these assays?
D2 ag-1: -2; D2 PAM-2: -5

How did C=CCNc1nc(S(=O)Cc2ccc(C)cc2)nc2c1CCCC2 (stereo unspecified) do in these assays?
D2 antag: -8; D2 ag-1: 0; D2 PAM-1: -5; D2 ag-2: 0; D2 PAM-2: 3

How did Cc1ccccc1C(=O)Nc1cc2c(cc1N1CCCCC1)n(C)c(=O)n2C do in these assays?
D2 ag-1: -3; D2 PAM-2: -11

How did Cc1c(C(=O)Nc2ccc(C(C)C)cc2)sc2nc3n(c(=O)c12)CCC3 do in these assays?
D2 ag-1: 1; D2 PAM-2: -2

What do the screens show for `Cc1cc(Cl)ccc1NC(=O)CCn1nc(C)c2c(C)n(-c3ccccc3)nc2c1=O`?
D2 ag-1: -1; D2 PAM-2: -1

How did N/C(Cc1ccc([N+](=O)[O-])cc1)=N\OC(=O)Cc1ccccc1 do in these assays?
D2 antag: 11; D2 ag-1: -1; D2 PAM-1: -1; D2 ag-2: 15; D2 PAM-2: 9

What do the screens show for `O=C(Cn1c(=O)c2cccn2c2cccnc21)NCc1ccccc1F`?
D2 ag-1: 0; D2 PAM-2: 2

Results for O=C1/C(=C\c2cccc(O)c2O)SC(=S)N1Cc1ccccc1 ?
D2 PAM-1: -5; D2 ag-2: 3; D2 PAM-2: 14

How did CCOC(=O)c1c(C)[nH]c(C(=O)C(C)Sc2ccc(Cl)cc2)c1C (stereo unspecified) do in these assays?
D2 antag: 16; D2 ag-1: -1; D2 PAM-1: 2; D2 ag-2: 1; D2 PAM-2: 32*

How did COc1cc2c(cc1OC)C(COc1ccc(F)cc1)N(C(=O)c1cccc(F)c1)CC2 (stereo unspecified) do in these assays?
D2 ag-1: 1; D2 PAM-2: -6

Results for CCn1c2ccc(OC)cc2c2nc3ccccc3nc21 ?
D2 antag: -6; D2 ag-1: -1; D2 PAM-1: -12; D2 ag-2: -2; D2 PAM-2: 31*

How did Oc1ccc(C2=NN(c3ccccc3)C(c3ccc(F)cc3)C2)cc1 (stereo unspecified) do in these assays?
D2 antag: 33*; D2 ag-1: 1; D2 PAM-1: 0; D2 ag-2: 5; D2 PAM-2: 4

Results for COc1ccc(CN2CCc3ccccc3C2)c(OC)c1 ?
D2 antag: 24; D2 ag-1: -2; D2 PAM-1: -23; D2 ag-2: -2; D2 PAM-2: -22

What do the screens show for `CC(=O)c1c(C)[nH]c(C(=O)OCCCCN2C(=O)c3ccccc3C2=O)c1C`?
D2 antag: 48*; D2 ag-1: -1; D2 PAM-1: 9; D2 ag-2: -2; D2 PAM-2: 4

How did Cc1cc(C)c2nc(-c3ccccn3)cc(C(=O)NCc3cc(C)n(C)n3)c2c1 do in these assays?
D2 antag: 35*; D2 ag-1: 0; D2 PAM-1: 5; D2 ag-2: -4; D2 PAM-2: -13

How did Cc1ccc(OCC(=O)NCC2(N3CCN(C)CC3)CCCCC2)cc1 do in these assays?
D2 ag-1: 1; D2 PAM-2: -22

How did CSCCC(NS(=O)(=O)c1ccc(Cl)c(Cl)c1)C(=O)O (stereo unspecified) do in these assays?
D2 antag: 1; D2 ag-1: 0; D2 PAM-1: -6; D2 ag-2: -4; D2 PAM-2: -7

Results for C[C@H](N)c1nnc(SCC(=O)c2ccc(Cl)cc2)o1 ?
D2 antag: 40*; D2 ag-1: 2; D2 PAM-1: 10; D2 ag-2: 1; D2 PAM-2: 8

Results for O=C(NCCN1CCN(c2ccccc2F)CC1)C1CCCN(S(=O)(=O)c2cnc[nH]2)C1 (stereo unspecified) ?
D2 antag: 20; D2 ag-1: -1; D2 PAM-1: 67*; D2 ag-2: 15; D2 PAM-2: 12

Results for Cc1cc(C)cc(NC(=O)C(Cc2ccccc2)NS(=O)(=O)c2ccc3c(c2)CCC(=O)N3)c1 (stereo unspecified) ?
D2 ag-1: -1; D2 PAM-2: 14

Results for Cc1cc(C)cc(NC(=O)[C@H](NC(=O)[C@@H]2Cc3ccccc3CN2)c2ccccc2)c1 ?
D2 antag: 40*; D2 ag-1: 0; D2 PAM-1: -21; D2 ag-2: -3; D2 PAM-2: -20

How did O=C(Cn1ccc(C(F)(F)F)n1)N=Nc1c(O)[nH]c2ccc(Br)cc12 do in these assays?
D2 antag: -10; D2 ag-1: 1; D2 PAM-1: -6; D2 ag-2: -14; D2 PAM-2: 42*
